Bioassay records deposited in PubChem by The Scripps Research Institute Molecular Screening Center.
MITF primary = MITF inhibitors, primary screen, biochemical, AlphaScreen, human. Microphthalmia-associated transcription factor (Homo sapiens), O75030. AlphaScreen MITF homodimerization, bead proximity signal. inhibition, % at 2.6 µM. actives 0.91% (n = 650,000); in the data active = inhibition above about 50%
FBW7 act = FBW7 E3 ligase activators, primary screen, biochemical, AlphaScreen, human. F-box/WD repeat-containing protein 7 (Homo sapiens), Q969H0. normalized activity (activation), % at 26.1 µM. actives 0.13% (n = 650,000). AlphaScreen FBW7–phospho-cyclin E peptide binding, activator screen; in the data active = normalized activity above about 1.9%;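 also: purified mutant Fbw7 with reduced substrate affinity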
GPR151 activ = activators of human GPR151, primary screen, cell-based, PathHunter beta-arrestin, luminescence. G-protein coupled receptor 151 (Homo sapiens), Q8TDV0. PathHunter beta-arrestin GPR151 cells. activation, % at 11.2 µM. actives 1% (n = 650,000). AID 1508602, 2020; in the data active = activation above about 4.9%
Target sequence (Q8TDV0 whole entry, looked up): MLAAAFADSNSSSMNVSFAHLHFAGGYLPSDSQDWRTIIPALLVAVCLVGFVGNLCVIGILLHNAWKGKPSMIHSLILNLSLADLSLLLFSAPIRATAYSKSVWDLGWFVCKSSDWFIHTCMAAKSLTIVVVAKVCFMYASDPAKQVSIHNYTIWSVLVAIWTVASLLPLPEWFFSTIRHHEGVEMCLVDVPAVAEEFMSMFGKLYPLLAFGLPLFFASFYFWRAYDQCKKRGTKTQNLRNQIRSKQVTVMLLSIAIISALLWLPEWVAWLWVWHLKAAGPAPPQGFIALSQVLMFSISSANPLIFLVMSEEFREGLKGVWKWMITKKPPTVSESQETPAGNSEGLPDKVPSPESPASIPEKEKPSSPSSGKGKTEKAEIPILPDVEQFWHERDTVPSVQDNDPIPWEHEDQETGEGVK
TEAD-YAP block = TEAD-YAP interaction inhibition, primary screen, TEAD-YAP interaction inhibitor project, luminescence, HEK-TIYL cells; TEAD-Gal4/YAP UAS-luciferase luminescence; inhibition, % at 9.12 µM; actives 1.4% (n = 640,000); in the data active = inhibition above about 32%
MITF confirm = MITF inhibitors, retest of hits, confirmation, biochemical, AlphaScreen, triplicate | AlphaScreen MITF homodimerization, biotin/His-MITF beads | inhibition, % at 2.6 µM | actives 16% (n = 4,700) | shares compounds with MITF primary | AID 1259372, 2018;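 active = inhibition above a cutoff derived from the DMSO control wells, cut at about 28% in these data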;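 also: inhibitors lower the bead chemiluminescence by keeping MITF from dimerizing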
AS interf DR = AlphaScreen optical interference compounds, dose response, counter-screen, biochemical, HTS; actives 6% (n = 480); shares compounds with MITF primary; AID 1259373, 2018; IC50, µM; AlphaScreen optical interference counterscreen, cell-free; call rule not given here
AS interf ctr = AlphaScreen optical interference compounds, counter-screen for MITF inhibitor project, biochemical, triplicate; shares compounds with MITF primary; LysRS AlphaScreen counterscreen, signal interference; inhibition, % at 2.6 µM; actives 7.6% (n = 4,700); AID 1259376, 2018;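 active = inhibition above a cutoff derived from the DMSO control wells, cut at about 30% in these data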
A number is an active result; ! = not confirmed by another sample. An excerpt weighted towards active compounds, which were near 3.5% of everything screened.

What do the screens show for `COc1cccc(CN2CCN(Cc3cccc(C)c3)CC2)c1OC`?
MITF primary: 76; FBW7 act: inactive; GPR151 activ: inactive; TEAD-YAP block: inactive; MITF confirm: inactive; AS interf ctr: inactive

What do the screens show for `Cc1cc(Cl)cc(C)c1OCCN1CCNCC1`?
MITF primary: 54.8; FBW7 act: inactive; GPR151 activ: inactive; TEAD-YAP block: inactive; MITF confirm: inactive; AS interf ctr: inactive

How did Cc1cccc(CN(C)CCc2ccccn2)c1 do in these assays?
MITF primary: 69; FBW7 act: inactive; GPR151 activ: inactive; TEAD-YAP block: inactive; MITF confirm: inactive; AS interf ctr: inactive

What do the screens show for `O=S(=O)(c1ccccc1)N1CCN(C2CCCCCC2)CC1`?
MITF primary: 59; FBW7 act: inactive; GPR151 activ: inactive; TEAD-YAP block: inactive; MITF confirm: inactive; AS interf ctr: inactive

Results for Fc1ccccc1-c1cnc2ccc(NCc3cccs3)nn12 ?
MITF primary: 53.0; FBW7 act: inactive; GPR151 activ: inactive; TEAD-YAP block: inactive; MITF confirm: inactive; AS interf ctr: inactive

How did COCCN(CCOC)C(=O)Cn1nc2n(C)c3ccccc3n2c1=O do in these assays?
MITF primary: inactive; FBW7 act: inactive; GPR151 activ: inactive; TEAD-YAP block: inactive

Results for O=C(CCl)Nc1ccc(CN2CCCCC2)cc1 ?
MITF primary: inactive; FBW7 act: inactive; GPR151 activ: inactive; TEAD-YAP block: inactive

What do the screens show for `CCOC(=O)c1cc(-c2ccccc2)sc1NC(=O)CCN1CCN(C)CC1`?
MITF primary: 58; FBW7 act: inactive; GPR151 activ: inactive; TEAD-YAP block: inactive; MITF confirm: inactive; AS interf ctr: inactive

How did COc1ccc(CN2CCC(CNC(=O)CCn3nc(C)cc3C)CC2)cc1 do in these assays?
MITF primary: inactive; FBW7 act: inactive; GPR151 activ: inactive; TEAD-YAP block: inactive

How did CC(=O)Nc1ccc(Nc2nc(Nc3ccc4ncccc4c3)nc3c2ncn3-c2ccsc2)cc1 do in these assays?
MITF primary: inactive; FBW7 act: inactive; GPR151 activ: inactive; TEAD-YAP block: inactive

Results for CC(C)(C)N/N=C/c1ccccc1[N+](=O)[O-] ?
MITF primary: inactive; FBW7 act: inactive; GPR151 activ: inactive; TEAD-YAP block: inactive

How did COc1cc(OC)c(OC)cc1CN1CCN(Cc2cccn2C)CC1 do in these assays?
MITF primary: 63; FBW7 act: inactive; GPR151 activ: inactive; TEAD-YAP block: inactive; MITF confirm: inactive; AS interf ctr: inactive

Results for COc1cc(OC)c(OC)cc1CN1CCN(Cc2cc(OC)c(O)c(OC)c2)CC1 ?
MITF primary: 60.1; FBW7 act: inactive; GPR151 activ: inactive; TEAD-YAP block: inactive; MITF confirm: inactive; AS interf ctr: inactive

What do the screens show for `CN(CC(=O)Nc1ccc(Br)cc1F)S(=O)(=O)c1ccccc1`?
MITF primary: inactive; FBW7 act: inactive; GPR151 activ: inactive; TEAD-YAP block: inactive

Results for O=C(N/N=C/c1cccc2cccnc12)c1ccccc1 ?
MITF primary: 57.3; FBW7 act: inactive; GPR151 activ: inactive; TEAD-YAP block: inactive; MITF confirm: 77.6; AS interf ctr: 100.3

Results for O=C(CCCC[C@@H]1SC[C@@H]2NC(=O)N[C@@H]21)NCCCC[C@H](NC(=O)CCN1C(=O)C=CC1=O)C(=O)O ?
MITF primary: 124; GPR151 activ: inactive; MITF confirm: 124; AS interf ctr: 101

How did COc1ccc(NC(=O)c2cc(-c3cccc(O)c3)on2)cc1 do in these assays?
MITF primary: inactive; FBW7 act: inactive; GPR151 activ: inactive; TEAD-YAP block: inactive

How did COC(=O)c1ccc(CN2CCC(Cn3cnc4ccccc43)CC2)cc1 do in these assays?
MITF primary: 82; FBW7 act: inactive; GPR151 activ: inactive; TEAD-YAP block: inactive; MITF confirm: inactive; AS interf ctr: inactive

Results for COc1ccc(C(=O)Nc2sc3c(c2C#N)CCCCC3)cc1[N+](=O)[O-] ?
MITF primary: inactive; FBW7 act: inactive; GPR151 activ: inactive; TEAD-YAP block: inactive

Results for O=C(N/N=C/c1ccccc1Cl)c1cncc(Br)c1 ?
MITF primary: inactive; FBW7 act: inactive; GPR151 activ: inactive; TEAD-YAP block: inactive

Results for O=S(=O)(c1ccc(F)cc1)N1CCN(Cc2cccc(Cl)c2)CC1 ?
MITF primary: 59.6; FBW7 act: inactive; GPR151 activ: inactive; TEAD-YAP block: inactive; MITF confirm: inactive; AS interf ctr: inactive

How did Cc1ccc(C2OC3(C(=O)c4ccccc4C3=O)C(c3ccc(Br)cc3)C23C(=O)c2ccccc2C3=O)cc1 (stereo unspecified) do in these assays?
MITF primary: inactive; FBW7 act: inactive; GPR151 activ: inactive; TEAD-YAP block: inactive

What do the screens show for `O=Cc1ccc(OCCCN2CCN(Cc3ccccc3)CC2)cc1`?
MITF primary: 57; FBW7 act: inactive; GPR151 activ: inactive; TEAD-YAP block: inactive; MITF confirm: inactive; AS interf ctr: inactive

How did Cn1cc(-c2nc(Nc3ccc(-n4cnc(N5CCOCC5)n4)cc3)ncc2Br)cn1 do in these assays?
MITF primary: 56.8; FBW7 act: inactive; GPR151 activ: inactive; TEAD-YAP block: inactive; MITF confirm: 66.9; AS interf DR: inactive; AS interf ctr: inactive

What do the screens show for `Cc1ccc(OCC(=O)N2CC3(C)CC2CC(C)(C)C3)c([N+](=O)[O-])n1` (stereo unspecified)?
MITF primary: 51; FBW7 act: inactive; GPR151 activ: inactive; TEAD-YAP block: inactive; MITF confirm: inactive; AS interf ctr: inactive

How did COc1ccc2nc(CN3CCN(C(=O)C4CC4)CC3)[nH]c2c1 do in these assays?
MITF primary: 68.0; FBW7 act: inactive; GPR151 activ: inactive; TEAD-YAP block: inactive; MITF confirm: inactive; AS interf ctr: inactive

How did COc1cccc(CC(=O)Nc2cnc3cnc(-c4cccc(C(=O)NCCO)c4)cn23)c1 do in these assays?
MITF primary: inactive; FBW7 act: inactive; GPR151 activ: inactive; TEAD-YAP block: inactive

How did COc1ccc(CN2CCN(Cc3ccccc3[N+](=O)[O-])CC2)c(OC)c1 do in these assays?
MITF primary: 52; FBW7 act: inactive; GPR151 activ: inactive; TEAD-YAP block: inactive; MITF confirm: inactive; AS interf ctr: inactive

What do the screens show for `NC(=O)c1ccc(N=Cc2cc3c(cc2[N+](=O)[O-])OCO3)cc1`?
MITF primary: 58.0; FBW7 act: inactive; GPR151 activ: inactive; TEAD-YAP block: inactive; MITF confirm: 75.9; AS interf DR: inactive; AS interf ctr: inactive
